Source: PubChem
Many of the other results were omitted from the sample, so hits are more common in it than they were.
DAT uptake mod = modulates human dopamine transporter uptake under cocaine; B-score at 10 µM; LLC-PK1 hDAT cells, [14C]-dopamine uptake with cocaine IC80; actives deviate in either direction; Q01959; 1.3% of 110,000 active; AID 449768;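 active = Z score or B-score, a plate-position-corrected score, falls beyond the plate's 99.7% confidence bounds, in either direction; inactive = both scores lie inside the 99.7% bounds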;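 note: scored against the spread of the other compound wells on the same plate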
Target sequence (Q01959 whole entry, looked up): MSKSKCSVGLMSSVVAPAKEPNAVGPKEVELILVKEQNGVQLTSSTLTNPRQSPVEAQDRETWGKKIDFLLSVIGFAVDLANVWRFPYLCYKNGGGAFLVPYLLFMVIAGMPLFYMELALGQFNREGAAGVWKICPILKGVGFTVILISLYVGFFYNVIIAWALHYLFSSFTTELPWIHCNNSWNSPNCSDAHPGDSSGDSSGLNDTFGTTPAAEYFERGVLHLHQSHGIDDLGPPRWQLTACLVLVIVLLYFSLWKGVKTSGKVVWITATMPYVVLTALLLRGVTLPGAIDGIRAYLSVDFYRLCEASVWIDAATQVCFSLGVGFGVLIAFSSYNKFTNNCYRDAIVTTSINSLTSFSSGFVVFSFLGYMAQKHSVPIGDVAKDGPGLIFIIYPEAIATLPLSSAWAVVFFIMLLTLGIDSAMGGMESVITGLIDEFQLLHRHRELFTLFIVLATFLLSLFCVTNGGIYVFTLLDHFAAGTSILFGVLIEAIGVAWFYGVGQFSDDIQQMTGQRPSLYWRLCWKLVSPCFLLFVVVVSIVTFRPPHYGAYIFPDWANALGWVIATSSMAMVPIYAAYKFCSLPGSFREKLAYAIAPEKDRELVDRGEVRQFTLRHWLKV
BAP1 block = blocks human BAP1 ubiquitin-AMC hydrolysis | 0.48% of 72,000 active | recombinant BAP1, Ub-AMC hydrolysis fluorescence kinetic; active compounds read low | AID 436 | Q92560 | calls only at 20 µM;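 active = activity remaining at or below 50% of control, provided the compound also passes the data quality filters; inactive = the rest, including low values that fail the filters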;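 note: 100% = DMSO wells rate and 0% = substrate alone blank rate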
D1 allo mod = allosteric modulators of human D1 dopamine receptor; B-score at 10 µM; HEK293 D1, CRE-luciferase, dopamine EC30 potentiation; actives deviate in either direction; P21728; 5.9% of 58,000 active; AID 641;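 active = luminescence count or its row- and column-corrected plate score outside the 99.7% band of the plate's sample wells, on either side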
D1 mod confirm = confirmation of human D1 dopamine receptor allosteric modulators; AID 642; 88% of 2,200 active; luminescence at 10 µM; shares compounds with D1 allo mod; HEK293 D1 CRE-luciferase, dopamine EC30 potentiation; active compounds read high;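 active = luminescence in either of two replicates above the same-plate mean plus 3 SD of the low-dose dopamine control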
D1 no dopamine = secondary test of D1 modulators: activity without dopamine; HEK293 D1 CRE-luciferase, luminescence, no dopamine; active compounds read high; 0.8% of 1,900 active; luminescence at 10 µM; shares compounds with D1 allo mod; AID 646; in the data active = luminescence above about 3900
Isoprot counter = alters isoproterenol CRE-luciferase response in HEK293 cells. AID 647. 63% of 2,200 active. HEK293 D1 CRE-luciferase, isoproterenol EC30 counter-screen; active compounds read high. luminescence at 10 µM. shares compounds with D1 allo mod;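 active = luminescence in either replicate above plate mean of wells with a partly effective reference agonist dose plus 3 SD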;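 note: isoproterenol raises cAMP through native beta-adrenoceptor Gs so signal bypasses D1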
* = called active by the depositor.

COc1cc2c(cc1OC)-c1cc(NC3CC3)nc(=O)n1CC2 was read as DAT uptake mod -0.047, BAP1 block inactive, D1 allo mod 5.7*, D1 mod confirm 14400*, D1 no dopamine 1568 and Isoprot counter 11944*.
Screening COc1ccc(OC)c(N(CC(=O)Nc2cccnc2)S(=O)(=O)c2ccc(C)cc2)c1 returned DAT uptake mod -1.1.
For O=C(O)CCC(=O)Nc1ccccc1F the results were BAP1 block inactive.
For COCCN1CCN(c2c3c(nc4cc(-c5cccc(F)c5)nn24)CCC3)CC1 the results were DAT uptake mod 1.9.
`O=C1c2ccccc2C(Nc2ccc3c(c2)OCO3)N1Cc1ccc2c(c1)OCO2` (centres undefined) gave DAT uptake mod -0.031, BAP1 block inactive, D1 allo mod 4.1*, D1 mod confirm 9888*, D1 no dopamine 1436 and Isoprot counter 3704*.
Screening O=C(Nc1nc(-c2ccc([N+](=O)[O-])cc2)cs1)c1ccccc1F returned BAP1 block inactive.
CCCCC1(C)Cc2ccccc2C(=O)N1 (centres undefined) was read as BAP1 block inactive.
CCCc1nc(N)c(C#N)c(N)c1C#N was read as DAT uptake mod 0.25, BAP1 block inactive, D1 allo mod 19*, D1 mod confirm 17760*, D1 no dopamine 1744 and Isoprot counter 3804*.
Screening O=C1c2cccc3cccc(c23)C(=O)N1CCN1CCN(C(=O)C23CC4CC(CC(C4)C2)C3)CC1 returned BAP1 block inactive.
COc1ccc(C2C(C(=O)OCCc3ccccc3)=C(C)NC3=C2C(=O)CCC3)cc1OC (centres undefined) was read as BAP1 block inactive.
For COc1cc(C(=O)Nc2nc3c(s2)CC(C)CC3)cc(OC)c1OC (centres undefined) the results were BAP1 block inactive.
For O=[N+]([O-])c1cccc(S(=O)(=O)N2CCN(c3ccc(Cl)cc3[N+](=O)[O-])CC2)c1 the results were BAP1 block inactive.
CCOc1ccccc1NC(=O)c1cc(Cl)ccc1NC(=O)c1ccco1 was read as DAT uptake mod -0.17, BAP1 block inactive and D1 allo mod -0.36.
Screening CCCC(c1nnnn1C1CCCC1)N1CCN(C(=O)c2ccco2)CC1 (centres undefined) returned DAT uptake mod -0.35, BAP1 block inactive, D1 allo mod 3.4*, D1 mod confirm 5248, D1 no dopamine 1512 and Isoprot counter 2408.
`O=C(CCNS(=O)(=O)c1cccs1)N1CCc2ccccc2C1` gave DAT uptake mod 0.4, BAP1 block inactive, D1 allo mod 3.4*, D1 mod confirm 4796 and Isoprot counter 2812*.
Screening Cc1ccc(NC(=O)Cn2c(=O)n(Cc3ccco3)c(=N)c3c4c(sc32)COC(C)(C)C4)cc1 returned DAT uptake mod 1.4 and BAP1 block inactive.
Screening CCc1nc2sc3ccccc3c(=O)c2c(=O)n1Cc1ccco1 returned DAT uptake mod -7.3*, BAP1 block inactive, D1 allo mod 3.4*, D1 mod confirm 12936*, D1 no dopamine 1700 and Isoprot counter 2952.
COc1ccc(OC)c(NC(=O)COC(=O)c2ccc(-n3cnnn3)cc2)c1 was read as DAT uptake mod 0.63, BAP1 block inactive and D1 allo mod 0.85.
Screening CCOC(=O)c1nn2c(C(F)(F)F)cc(-c3ccc(Br)cc3)nc2c1Br returned BAP1 block inactive.
For COc1ccc2nc(NC(=O)C3CCCN(S(=O)(=O)c4cccs4)C3)sc2c1 (centres undefined) the results were DAT uptake mod 0.64.
`Cc1ccc(Cn2c(=O)n(Cc3ccco3)c(=O)c3ccccc32)cc1` gave DAT uptake mod 0.61, BAP1 block inactive, D1 allo mod 12*, D1 mod confirm 15080*, D1 no dopamine 1628 and Isoprot counter 4524*.
Screening Brc1ccc(-c2nnc3n2CCC3)cc1 returned BAP1 block inactive.
Screening COC(=O)c1sc(-c2ccccc2)cc1NC(=O)c1ccc(S(=O)(=O)N2CC(C)OC(C)C2)cc1 (centres undefined) returned BAP1 block inactive.
For COc1ccc(-c2noc(CCC(=O)Nc3cccnc3)n2)cc1OC the results were DAT uptake mod 0.24, BAP1 block inactive, D1 allo mod 4.7*, D1 mod confirm 17976*, D1 no dopamine 1752 and Isoprot counter 2960.
`C=CCOc1nc(-c2ccncc2)nc2ccccc12` gave DAT uptake mod 0.15, BAP1 block inactive, D1 allo mod 6.5*, D1 mod confirm 15684* and Isoprot counter 3112*.
Screening COc1ccc(-c2noc(CSc3nnc(-c4ccccc4)n3C)n2)cc1 returned DAT uptake mod 2.4.
Cc1nc2scc(-c3cccs3)c2c(=O)n1-n1cccc1 was read as DAT uptake mod -0.36, BAP1 block inactive, D1 allo mod 4.1*, D1 mod confirm 9316*, D1 no dopamine 1476 and Isoprot counter 4324*.
CSc1nc(N2CCOCC2)c2ccccc2n1 was read as DAT uptake mod -0.89, BAP1 block inactive, D1 allo mod 9.4*, D1 mod confirm 16028* and Isoprot counter 2940*.
Screening COc1cccc(Cn2nnc3c(=O)[nH]c(C4CCCN(C(=O)c5ccccc5Cl)C4)nc32)c1 (centres undefined) returned DAT uptake mod 1.5, BAP1 block inactive, D1 allo mod 3*, D1 mod confirm 9972* and Isoprot counter 2912*.
`Cc1ccc2nc(-c3ccncc3)cc(-c3ccccc3)c2c1` gave DAT uptake mod -0.17.
O=C(N[C@@H](Cc1ccccc1)C(=O)OCc1ccccc1)c1nc[nH]c1C(=O)N1CCN(c2ccccc2)CC1 was read as DAT uptake mod -0.17.
Screening COc1ccc(CCNS(=O)(=O)c2cccc(C)c2)cc1OC returned DAT uptake mod 1.2.
For COc1ccc2oc(=O)c(-c3csc(C)n3)cc2c1 the results were BAP1 block inactive.
`COc1ccccc1N=c1oc2c(OC)cccc2cc1C(=O)NCc1ccco1` gave DAT uptake mod 0.2, BAP1 block inactive and D1 allo mod -0.41.
O=C(Nc1nc(-c2ccc(F)cc2)cs1)c1ccc(S(=O)(=O)N2CCc3ccccc32)cc1 was read as BAP1 block inactive.
Screening N#Cc1ccc(-n2nnc3ccccc32)cc1C#N returned BAP1 block inactive.
Screening Cc1c(-c2ccccc2)nc(N)c(C#N)c1-c1ccco1 returned DAT uptake mod -0.044, D1 allo mod 5*, D1 mod confirm 15044*, D1 no dopamine 1636 and Isoprot counter 3036.
